Pf Dd2 inh = Plasmodium falciparum Dd2 growth inhibition; P. falciparum Dd2 growth, SYBR Green, 72 h; 4.3% of 120,000 active; Potency, µM (series often up to 28.9 µM), actives largely listed as inhibitors; active = well fitted inhibition curve with a large enough effect; note: nearly all actives have a fitted effect of over 65% in size
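Readout: SYBR Green fluorescence, 485 nm excitation, 535 nm emission, after ~16 h lysis at 37C. Before that, Dd2-infected red cells (2.5% hematocrit) grew 72 h with compound, 29 uM top final concentration.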
A number is an active result; - = inactive; [ ] = dose if it differs, or a comment. The sample as a whole holds a higher share of hits than the screen did.

SMILES	Pf Dd2 inh
COc1cccc(CNC(=O)c2cc3c(s2)-c2ccccc2OC3)c1	-
Cc1cccc(Cn2c(CN3CCC(C(=O)NC(C)C)CC3)cc3ccccc32)c1	-
OC1(CN2CCCN(c3nc4ccccc4s3)CC2)CNCCOC1 (stereo not given)	8.91µM
CCOc1ccc(C2C(C(=O)Nc3ccccc3)=C(C)Nc3nc(-c4ccccc4Cl)nn32)cc1OC (stereo not given)	8.9µM
O=C(NC1CCCCC1)c1ccc2c(c1)N(C(=O)c1ccc(F)cc1)CC2	-
COc1ccc(OC)c(NC(=O)CSC2=Nc3ccccc3C3=NC(CCC(=O)NCc4ccccc4)C(=O)N23)c1 (stereo not given)	13µM
COc1c[nH]c(CN2CCCC(Nc3ccc(C(C)C)cc3)C2)cc1=O (stereo not given)	-
Clc1ccc(-c2cnc([C@@H]3COCCN3C3CCCCC3)[nH]2)cc1	-
CCOC(=O)c1c(C)oc2nc(C)nc(NCCCN3CCN(c4ccccc4)CC3)c12	-
COCCC(=O)N1CCCC(c2nc(CCOc3cccc(C)c3)no2)C1 (stereo not given)	-
CN(C)C(=O)CN1C(=O)CO[C@H](c2ccc(NC(=O)C3CC3)cc2)[C@H]1CO	-
COc1ccc(-c2noc(-c3nc(-c4cccnc4)no3)n2)cc1OC	-
CSc1ccc(-c2cccc(C(=O)O)c2)cc1	-
Cc1ccc(NC(=O)N2CCN(c3nnnn3-c3cccc(C(C)C)c3)CC2)cc1F	11.2µM
CCC(CNc1nc(CCN)nc2ccccc12)N(C)CC (stereo not given)	-
C=CCNc1nc(C2CC2)nc2c1CCN(C(=O)c1cscn1)CC2	-
COc1ccc(-c2cn3c(n2)sc2cc(C(=O)Nc4ccc(C)cc4C)ccc23)cc1	-
CC(=O)Nc1ccc(C2(C(=O)NCc3cc(F)cc(F)c3)CCCCC2)cc1	-
CC(C)C[C@@H]1N[C@H](C(=O)NCCN(C)C)Cc2cn(Cc3ccncc3)c3cccc1c23	12.6µM
Cc1nn(-c2cccc(Br)c2)c(C)c1[C@@H]1C=C[C@@H](NC(=O)CC(C)(C)CC(=O)O)C1	8.9µM
O=C(NC1CCN(c2cc(-c3ccc(Cl)cc3)[nH]n2)C1)c1cccnc1 (stereo not given)	-
CCCNC(=O)CSc1nc(-c2ccc(OC)cc2)cc(C(F)(F)F)n1	-
Cn1ccc2ccc(C(=O)N3CCN(CCOc4ccccc4)CC3)cc21	-
Cc1ccc(CNC(=O)CCCN2C(=O)CCn3nc(-c4cccn4C)cc32)cc1	5µM
Cc1noc([C@@H]2CN(C(=O)c3ccco3)C[C@H]2COCC2CC2)n1	-
SMILES	Pf Dd2 inh
Cc1noc(C)c1CC(=O)NC1CCc2nn(C)c(=O)n2CC1 (stereo not given)	-
O=C(c1ccccc1)N1CCC(N2CCCNC2=O)CC1	-
O=C(c1ccc(Cn2ccnc2)o1)N1CCC2(CC1)NCCc1c2[nH]c2ccccc12	13µM
CCCCN1C(=O)[C@@H]2C[C@@H](O)CN2C2(CN(C3CCN(C(C)=O)CC3)C2)C1=O	-
CCn1c(CN2CCCCC2)nc2cc(NC(=O)COc3ccc(C(C)(C)C)cc3)ccc21	8.9µM
COc1ccc(NC(=O)C(=O)NCCc2ccc(OC)c(OC)c2)c(OC)c1	-
CCCS(=O)(=O)N[C@@H]1CN(c2ncccn2)C[C@H]1CN(C)C	-
CC1(C(=O)O)CCN(C(=O)c2cccc(Cl)c2)CC1	-
COc1ccc(C(CNC(=O)Cc2ccc(Cl)cc2)N2CCOCC2)cc1 (stereo not given)	-
COc1ccccc1C(=O)N1CC(Oc2ccc(F)c(F)c2)C1	-
COCC(=O)N1CC[C@H](c2nc3ccc(C)cc3[nH]2)C1	-
COc1cc(OC)cc(C(=O)N2CCC[C@H]2c2nc(-c3ccc(C)cc3)no2)c1	-
CCn1c(=N)n(CCOc2ccc(Br)cc2)c2ccccc21	5.01µM
COCc1nc2nc(-c3ccccc3)c(-c3ccc(O)c(F)c3)cc2n1C	-
O=c1c2c(CO)c(-c3ccccc3)nn2ccn1Cc1ccccc1F	-
Cc1ccc(NC(=O)N2C[C@@H](F)C[C@H]2C(=O)N2CCc3ccccc3C2)cc1	-
O=C(Cn1nc2c(cc1=O)CCCC2)NC1CCN(Cc2ccccc2)CC1	-
NCc1ccc(-c2ccc(F)cc2)cc1	10µM
OC[C@H]1CCN(c2ccnc3c(C(F)(F)F)cccc23)C[C@H]1O	-
Cc1ccccc1CNC(=O)c1ccc(CSc2nc3cccnc3n2Cc2ccccc2)cc1	-
CC(C)CNC(=O)Cc1ccc(N(Cc2cccc(F)c2)C(=O)c2ccco2)cc1	-
c1ccc(OCCn2c(COc3ccccc3)nc3ccccc32)cc1	-
